Screens as filed in PubChem.
3CLpro inhibitor: SARS-CoV 3CLpro protease inhibition. P0C6X7. recombinant SARS-CoV 3CLpro, quenched FRET peptide cleavage. inhibition, % at 6 µM. actives 0.14% (n = 290,000). AID 1706; in the data active means inhibition above about 12%
Mtb FBA inh: inhibitors of M. tuberculosis fructose-bisphosphate aldolase; P9WQA3; purified M. tuberculosis FBA, fluorescence read-out; inhibition, % at 1 µM; actives 2.3% (n = 360,000); AID 588726;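 further: 0% = vehicle and 100% = reference inhibitor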
Target sequence (P9WQA3 whole entry, looked up): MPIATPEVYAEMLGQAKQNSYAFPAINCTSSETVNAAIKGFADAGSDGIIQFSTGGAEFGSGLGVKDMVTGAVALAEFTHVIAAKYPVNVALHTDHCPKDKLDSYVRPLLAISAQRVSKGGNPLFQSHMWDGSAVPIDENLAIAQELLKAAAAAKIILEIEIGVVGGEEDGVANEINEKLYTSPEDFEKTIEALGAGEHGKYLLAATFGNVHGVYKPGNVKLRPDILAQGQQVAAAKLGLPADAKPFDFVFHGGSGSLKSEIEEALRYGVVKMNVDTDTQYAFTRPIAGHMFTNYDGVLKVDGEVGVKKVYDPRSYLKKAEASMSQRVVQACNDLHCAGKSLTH
BH1578 lux ind: inducers of Vibrio cholerae quorum light production without autoinducers. actives 0.16% (n = 350,000). activation, % at 18.7 µM. AID 588436. V. cholerae BH1578 lux reporter, luminescence, 6 h; in the data active means activation mostly above about 9.7%, no sharp cut-off
GDH-TPI counter-1: GDH-TPI coupled enzyme inhibition counter-screen; GDH-TPI coupled enzyme counterscreen, NADH absorbance; actives 1.2% (n = 360,000); inhibition, % at 4.8 µM; AID 588335; in the data active means inhibition above about 30%;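 further: 0% = DMSO wells and 100% = wells lacking the enzyme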
PrPC surface inh: inhibitors of human cell surface prion protein PrPC. TR-FRET read-out. inhibition, % at 13.8 µM. actives 0.43% (n = 370,000). AID 720596; in the data active means inhibition above about 24%; further: 0% = median of the test wells and 100% = reference compound wells
Mtb FBA inh conf: confirmation of M. tuberculosis fructose-bisphosphate aldolase inhibitors; shares compounds with Mtb FBA inh; purified M. tuberculosis FBA, fluorescence read-out; inhibition, % at 1 µM; actives 78% (n = 5,600); AID 651616;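 further: 0% = vehicle wells and 100% = reference inhibitor wells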
GDH-TPI counter-2: inhibits GDH-TPI coupling enzymes, flagging Mtb FBA hits; actives 81% (n = 5,600); inhibition, % at 1 µM; GDH-TPI coupled enzyme counterscreen, fluorescence; shares compounds with Mtb FBA inh; in the data active means inhibition above about 10%
GDH-TPI DR: counter-screen for M. tuberculosis FBA inhibitors: GDH-TPI dose response; shares compounds with Mtb FBA inh; GDH-TPI coupled enzyme assay, fluorescence, artifact counterscreen; IC50, µM; actives 79% (n = 170); AID 652145; call rule not given here
An asterisk follows results filed as active; i = inactive; / = not tested or not shown; + = active, no number. In the library only some 3.9% were active in any assay of this set; here they are far more common. Unless noted, no stated cut-off is given here; in the data, active means inhibition above about 27%; inactive means the rest.

SMILES | 3CLpro inhibitor | Mtb FBA inh | BH1578 lux ind | GDH-TPI counter-1 | PrPC surface inh | Mtb FBA inh conf | GDH-TPI counter-2 | others
O=S(=O)(c1ccc(Cl)cc1)N1CCCCCC1 | 3 | 0 | 0 | -1 | 10 | / | /
O=C(COC(=O)/C=C/c1cccc(Br)c1)NC1CCCC1 | / | 6 | i | 8 | 4 | / | /
Cn1c(=O)c2[nH]c(C(O)c3ccc(Cl)cc3)nc2n(C)c1=O (centres undefined) | / | 4 | -2 | 5 | -4 | / | /
C/C=C(/C)C(=O)OC1c2c(ccc3ccc(=O)oc23)OC(C)(C)C1OC(C)=O (centres undefined) | 2 | 15 | -2 | 14 | -11 | / | /
CCN1CCN(CCCNC(=O)c2cc3c(=O)[nH]c4ccccc4c3s2)CC1 | -4 | 89* | -1 | 7 | -10 | 6 | -1
Cn1c(=O)cc(C(=O)N/N=C/c2ccc(F)cc2)[nH]c1=O | 2 | -5 | 0 | 2 | 1 | / | /
COCCNC(=O)c1ccc(-c2cn[nH]c2)c2ccoc12 | / | 57* | -1 | 12 | 12 | 43* | 37*
COc1ccc(C2=NN(Cc3ccccc3)C3C(=O)NC(=O)C23)cc1 (centres undefined) | 3 | -6 | 0 | 1 | 0 | / | /
CCCCc1cc(=O)oc2cc(C)cc(OC(C)C(=O)NC(Cc3c[nH]c4ccc(O)cc34)C(=O)O)c12 (centres undefined) | 0 | 37* | -1 | 16 | 3 | 132* | 102*
COCCNC(=S)N(CCO)Cc1cc2cc3c(cc2[nH]c1=O)OCO3 | -6 | 31* | -8 | 22 | -2 | 122* | 92*
Cc1nnc(NC(=O)COc2ccc3c(C)cc(=O)oc3c2)s1 | 5 | 40* | -1 | 10 | -4 | 192* | 144*
CCn1cc(C(=O)N[C@H](C(=O)NCCO)C(C)C)c(=O)c2cc3c(cc21)OCO3 | 3 | 7 | 0 | 14 | 0 | / | /
CCN(CC)c1ccc(C(=S)NCc2ccccc2)cc1 | -1 | 2 | i | 17 | -3 | / | /
CCOc1cc(S(=O)(=O)NCCc2ccccc2C)c(OCC)cc1-n1cnnn1 | 0 | 51* | i | 7 | 2 | 22 | 12*
CCOC(=O)N1CCN(CC(O)COC2CC(C)CCC2C(C)C)CC1 (centres undefined) | 2 | 34* | i | 2 | -7 | 13 | -7 | GDH-TPI DR=>10
CCN(CC)c1ccc(C(=O)NNC(=O)CNC(=O)c2cccs2)cc1 | / | 8 | i | 21 | 3 | / | /
CC(C)C(c1nnnn1C1CCCCC1)N1CCc2ccccc2C1 (centres undefined) | 4 | 3 | i | 4 | -7 | / | /
CC(=O)Oc1cccc(-c2nc3ccccc3c(=O)o2)c1 | 6 | 0 | -1 | 12 | -2 | / | /
O=c1[nH]c2cc3c(cc2cc1CN(CCCO)Cc1nnnn1Cc1ccc(F)cc1)OCO3 | -4 | 36* | -2 | 24 | 3 | 35* | 30*
Cc1cc(C)c(NC(=O)c2cn3c4c(c(N5CCN(C)CC5)c(F)cc4c2=O)OCC3C)c(C)c1 (centres undefined) | 1 | 28* | 0 | 6 | -17 | + | +
CCN(CC)c1ccc(/C=N/NC(=O)CC(C)C)cc1 | 2 | 19 | 0 | 21 | -8 | / | /
Cn1c2ccc(F)cc2c2ncn(Cc3ccco3)c(=O)c21 | 1 | 32* | -1 | 10 | 16 | 98* | 91*
COC(=O)C(C(=O)OC)c1cc2c(cc1CNS(=O)(=O)c1ccc(C)cc1)OCO2 | / | / | / | / | -4 | / | /
CCOC(=O)Cc1c(C)nc2c(-c3ccccc3)c[nH]n2c1=O | -2 | 85* | 0 | 19 | 4 | 176* | 172*
O=C(Nc1ccc(C(F)(F)F)cc1)OC1CCC12CCC(c1ccccc1)CC2 (centres undefined) | / | / | / | / | 0 | / | /
SMILES | 3CLpro inhibitor | Mtb FBA inh | BH1578 lux ind | GDH-TPI counter-1 | PrPC surface inh | Mtb FBA inh conf | GDH-TPI counter-2 | others
COc1ccc2oc(C(=O)NCc3ccccc3CN3CCCC3)c(C)c2c1 | / | 18 | -3 | 1 | 5 | / | /
Cc1ccc(-c2cnc(-c3ccccc3C(=O)O)o2)cc1 | -6 | 70* | i | 0 | 0 | 11 | -3 | GDH-TPI DR=1.6*
Cc1ccc2cc(C#N)c(NCc3ccccc3)nc2c1 | 0 | 32* | 0 | 2 | 6 | 53* | 44*
CC(=O)COc1ccc2c(-c3cccc([N+](=O)[O-])c3)cc(=O)oc2c1 | 2 | 36* | 0 | 5 | -10 | 108* | 74*
C=CCN(CC#Cc1ccccn1)Cc1ccc(OC)cc1OC | / | / | / | / | -6 | / | /
COc1cc(NC(=O)CCC(=O)Nc2ccc3nc(N4CCOCC4)cc(C)c3c2)cc(OC)c1OC | -5 | 106* | 0 | 24 | 3 | 40* | 30*
N#Cc1nc(-c2ccc(F)cc2)oc1NCc1cccc2c1OCO2 | 7 | 12 | 0 | 4 | 1 | / | /
Oc1ccc(C=Nc2cccc3ccccc23)c(O)c1 | 0 | 62* | -2 | 9 | 1 | 132* | 122*
CC(C)CN(CC(C)C)c1nn[nH]n1 | / | -3 | i | 0 | 1 | / | /
COc1cc(OC)cc(C(=O)Nc2cccc(NC(=O)c3cc(OC)cc(OC)c3)n2)c1 | / | 0 | -1 | -6 | -1 | / | /
CN(C)S(=O)(=O)NCCNC(=O)c1cc(OCC(F)(F)F)ccc1OCC(F)(F)F | -7 | 2 | 0 | 9 | -5 | / | /
CCC(=O)Nc1ccc2c(c1)C(=O)N(C)C2=O | -3 | 27* | / | 16 | -4 | 15 | 6
CCC(C)NC(=O)CCC(=O)Nc1ccc2nc(N3CCOCC3)cc(C)c2c1 (centres undefined) | -3 | 77* | 6 | 22 | 2 | 3 | -3
CN(C)c1ccc(-c2nc3cc(N)ccc3o2)cc1 | 3 | 36* | i | 49* | 5 | 70* | 55*
NC(=O)c1oc2ccc(Cl)cc2c1N | 2 | 87* | i | 5 | 2 | 100* | 69*
Cc1ccc(-n2nc3ccc(N)cc3n2)cc1C | -8 | 27* | i | 12 | 5 | 15 | 10 | GDH-TPI DR=1.5*
Cc1cccc(C2=NN(c3ccccc3)[C@@H](C(=O)N3CCOC3=O)[C@@H]2c2ccccc2)c1 | / | 9 | i | 11 | -1 | / | /
C/C(=N\NC(=O)c1ccccc1)c1cc2cc([N+](=O)[O-])ccc2oc1=O | 2 | -8 | 0 | 17 | -7 | / | /
Cc1cccn2c(=O)c3cc(C(=O)NCCCn4ccnc4)n(C)c3nc12 | 4 | 59* | i | 12 | -12 | 77* | 53*
O=[N+]([O-])c1cccc(C=Nc2cccc3ccccc23)c1O | 8 | 39* | i | 7 | 0 | 179* | 157*
